PubChem BioAssay (Tox21)
“And” between values parts separate entries of the source, which are not always exact repeats. Equal values may be shown once. Results filed as inconclusive are left out. Entries that show only a call come without a potency. A number with no mark means an inactive call. The source made the active and inactive calls. Calls follow the shape of the dose curve; as a rule, active = well fitted cell-killing curve with a large enough effect in the repeat runs; inconclusive = weak or mixed curves, or effect the other way; inactive = flat fitted curve, though single readings scatter.

assay: qHTS RealTime-Glo MT Cell Viability Assay in HEK293 cells - 32 hour (AID 1224868); conditions: RealTime-Glo luminescence; series mostly up to 76.8 µM; also: nearly all actives have a fitted effect of over 50% in size; as to activity change, negative = cytotoxic: top concentration of the series differs between compounds
Source text: National Center for Advancing Translational Sciences [NCATS]
NIH Chemical Genomics Center [NCGC]
U.S. Environmental Protection Agency [EPA]
National Institutes of Environmental Health Sciences [NIEHS]
National Toxicology Program [NTP]
U.S. Food and Drug Administration [FDA]
Measure of cell viability is critical in the cell-base assay. Analysis of cell viability is necessary for the characterization of cell responses to cytotoxic drugs and environmental stress. A RealTime-Glo MT Cell Viability Assay to monitor cell viability in real time of continues cell culture during 40 hours of compound treatment was used to screen Tox21 10K library compounds in Hek293 cells. The RealTime-Glo MT Cell Viability Assay is a nonlytic, homogeneous, bioluminescent method to measure cell viability in real time using a simple, plate-based method. The assay involves adding NanoLuc luciferase and a cell-permeant prosubstrate to cells in culture. Viable cells reduce the proprietary prosubstrate to generate a substrate for NanoLuc luciferase. This substrate diffuses from cells into the surrounding culture medium, where it is rapidly used by the NanoLuc Enzyme to produce a luminescent signal. The signal correlates with the number of viable cells, making the assay well suited for cytotoxicity studies.
Tox21 Assay Protocol Summary:
The mixture of Hek293 cell suspension and reagents were dispensed at 600cells/6 ul/well in 1536-well tissue culture treated black solid bottom plates using a Multidrop dispenser. After the assay plates were incubated at a 37 C/5% CO2 incubator for 5 hours, 23 nL of compounds dissolved in DMSO, positive and negative controls was transferred to the assay plate by a pintool work station. The plates were incubated at 37 C for 40 hours. The luminescence intensity were measured at 0h, 8h, 16h, 24h, 32h and 40h time points using ViewLux plate reader during compound treatment.
Potency is read from the fitted curve at half-maximal effect.

Compound | Potency | activity change, negative = cytotoxic
CCCCCCCCSC(=O)Oc1cc(Cl)nnc1-c1ccccc1 | inactive | 
CC(=NC#N)N(C)Cc1ccc(Cl)nc1 | inactive | 
Clc1nc(Cl)nc(Nc2ccccc2Cl)n1 | inactive | 
CCOC(=O)COc1ccc(Cl)cc1Cl | inactive | 
O=C1C2CC=CCC2C(=O)N1SC(Cl)(Cl)Cl (stereo not given) | 43.5 µM (active) and 3.04 µM (active) | 
O=CCCl | inactive | 
C=CCCC#N | inactive | 
CCC1(c2cccc(O)c2)CCCCN(C)C1 (stereo not given) | inactive | 
CC(C)(C)C(=O)Cl | inactive | 
Cc1cc(OC(=O)N(C)C)nn1C(=O)N(C)C | inactive | 
CCN[C@@H](C)Cc1ccccc1 | inactive | 
O=C(CCl)NCO | inactive | 
COc1ccc(CN2CCNCC2)c(OC)c1OC | inactive | 
CC(C)(C)C(=O)C(Cl)Cl | inactive | 
CC(C)(O)C(Cl)(Cl)Cl | inactive | 
CCCCCCC(=O)CCCCCC/C=C/C[C@@H](O)[C@H](O)[C@@](N)(CO)C(=O)O |  | 2.61% [at 15.8 µM]
CCCOC(=O)Cc1ccc(OCC(=O)N(CC)CC)c(OC)c1 | inactive | 
COc1cc(CCN)cc(OC)c1OC | inactive | 
CC[C@@H](CO)NC(=O)[C@@H]1C=C2c3cccc4c3c(cn4C)C[C@H]2N(C)C1 | inactive | 
CCCCS(=O)(=O)Cl | inactive | 

Compound | Potency | activity change, negative = cytotoxic
COc1ccc(C=O)cc1O | inactive | 
CC(Cc1ccccc1)NCCCCl (stereo not given) | inactive | 
CCC(=O)OC1(c2ccccc2)CCN(C)CC1 | inactive | 
NCCOS(=O)(=O)O | inactive | 
CCCCCCCC(=O)Cl | inactive | 
C/C(=N\NC(=O)Nc1cc(F)cc(F)c1)c1ncccc1C(=O)O | inactive | 
CC[C@@H](CO)NC(=O)[C@@H]1C=C2c3cccc4[nH]cc(c34)C[C@H]2N(C)C1 | inactive | 
Cl/C=C/CCl | inactive | 
O=c1[nH]c2ccccc2o1 | inactive | 
CNC(=O)Oc1ccccc1C(C)C | inactive | 
C=CCC1(C(C)CC)C(=O)NC(=O)NC1=O (stereo not given) | inactive | 
O=C(O)C(F)(F)C(F)(F)C(F)(F)C(F)(F)C(F)(F)C(F)(F)F | inactive | 
CON(C)C(=O)Nc1ccc(Br)cc1 | inactive | 
O=S1(=O)OCCO1 | inactive | 
C#CC(C)(C)O | inactive | 
C=CCc1cc(OC)c2c(c1)OCO2 | inactive | 
CCN[C@@H](C)Cc1cccc(C(F)(F)F)c1 | inactive | 
O=C(O)C(Br)(Br)Br | inactive | 
NNCc1ccccc1 | inactive | 
C=C(Cl)CSC(=S)N(CC)CC | inactive | 
